Assay results as given in PubChem BioAssay AID1463 (National Center for Advancing Translational Sciences (NCATS), 2008).
In all, about 280,000 compounds went through this assay and about 2,600 (0.93%) were called active. Inconclusive results (about 8%) are left out. The full list was thinned out, with actives kept by preference. Unmarked numbers belong to inactive results. Calls follow the shape of the dose curve; as a rule, active = well fitted curve in the direction sought with a large enough effect; inconclusive = small, poorly fitted or top-dose-only effect; inactive = flat fitted curve, though single readings scatter.

Assay: Counterscreen qHTS for Inhibitors of Tau Fibril Formation, Fluorescence Polarization; also: nearly all actives have a fitted effect of over 55% in size
Conditions: tau K18 P301L (four-repeat tau fragment) Alexa594 fluorescence, heparin fibrillization; series mostly up to 57.7 µM; activity change, negative = decrease: at the top concentration
Procedure, shortened: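 Human K18 P301L tau (15 uM unlabeled plus 0.24 uM Alexa 594-labeled, final) in 100 mM sodium acetate pH 7 was mixed with compound and 20 uM heparin and incubated 6 hr at 37 C.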
% is scaled to controls: 0 for no effect and ±100 for the full control effect; potency is read from the fitted curve at half-maximal effect; tags tell the direction and shape of the fitted curve or compound fluorescence and quenching.

Structure (SMILES)	activity change, negative = decrease	Potency
CCc1ccc(CN(Cc2ccco2)C(=O)COc2ccc(Cl)c(C)c2)cc1	-6.86%	
Cc1ccc(NC(=O)NC(C)c2c(-n3cccc3)sc(C)c2C)c(C)c1 (stereo unspecified)	-9.91%	
CN(C)c1ccc(/C=N/N(Cc2ccccc2)c2ccccc2)cc1	6.03%	
Cn1c(=O)c2c(nc(N/N=C/c3cccs3)n2Cc2ccc(Br)cc2)n(C)c1=O		14.1 µM [quencher] (active)
Oc1ccc(CNc2ccccc2O)cc1		17.8 µM [quencher] (active)
Cc1ccc(CSc2nc3cccnc3n2Cc2ccc(C(=O)NC3CC3)cc2)cc1	2.64%	
CCN(CCCNC(=O)c1cc2cc3cc(OC)ccc3nc2s1)c1ccccc1		4.47 µM [quencher] (active)
Cc1cccc(C2CC(=O)Oc3c2c(=O)n(C)c2ccccc32)c1 (stereo unspecified)	-11.1%	
CCOc1ccccc1CNC(=O)c1cnc2c(-c3ccc(OCC)c(OCC)c3)c(C)nn2c1C	-23.8%	
CC(C)S(=O)(=O)c1oc(-c2ccc(F)cc2)nc1S(=O)(=O)c1ccc(F)cc1	-7.98%	
COc1ccc(Br)cc1C1CC(=O)Nc2c1c(C)nn2-c1nc(C)cc(C)n1 (stereo unspecified)	2.83%	
CC(=O)Nc1ccc(Nc2c3ccccc3nc3ccccc23)cc1	-25.2%	
CCCCS(=O)(=O)c1oc(-c2cccs2)nc1S(=O)(=O)c1ccccc1	-11%	
CCOC(=O)c1c(C)[nH]c(CCC(=O)NCCCN2CCN(c3cc(C)ccc3C)CC2)c1C	-23.4%	
CCn1cc(NC(=O)Nc2ccc(OC)c(OC)c2)c(C(N)=O)n1	-7.73%	
Cc1cc(NC(=O)c2cccc(Cl)c2)ccc1-c1cc2ccccc2oc1=O	-26.8%	
COc1ccc2[nH]cc(CCNc3nc(-c4cccc(NS(C)(=O)=O)c4)nc4ccccc34)c2c1		28.2 µM [quencher] (active)
CCc1nc2ccc(C(=O)N3CCN(c4cc(Cl)ccc4C)CC3)cc2nc1CC	-16.5%	
CCN(CC)c1ccc(NC(=O)CN2C(=O)c3cccnc3Oc3ccc(Cl)cc32)c(C)c1	-14%	
Cc1cccc(NC(=O)c2cccc(C(F)(F)F)c2)c1	-17.5%	
COC(=O)c1sccc1S(=O)(=O)N(CC(=O)Nc1ccc(C)c(F)c1)c1ccc(C)c(C)c1	-26.5%	
Cc1nc(C)c(-c2csc(NCCc3ccccc3)n2)s1	-27.9%	
C=C(C)COc1ccc(-c2n[nH]c(C)c2-c2ccccc2)c(O)c1		15.8 µM [quencher] (active)
Cc1cc(C)cc(NC(=S)NCc2ccc(F)cc2)c1	-2.29%	
Cc1ccc(Nc2ccc3cc(S(=O)(=O)N4CCCCC4)ccc3n2)cc1F		7.08 µM [quencher] (active)
CC(C)S(=O)(=O)c1csc(NC(=O)Nc2ccc(Cl)cc2)c1Cl		25.1 µM [quencher] (active)

Structure (SMILES)	activity change, negative = decrease	Potency
CCOC(=O)C1CCCN(C(=O)c2ccc(-n3ccc4ccccc43)s2)C1 (stereo unspecified)	-5.78%	
COc1cc(/C=N\Nc2nc(-c3cccs3)c(NC(C)=O)s2)ccc1O		17.8 µM [quencher] (active)
Cc1cc(C)cc(Nc2ncnc3onc(-c4ccc(F)cc4)c23)c1	-27.8%	
COc1ccc2c(C)c(CCC(=O)NCc3ccc(OC)c(OC)c3)c(=O)oc2c1	-23.7%	
COc1ccc2[nH]cc(/C=C(/C#N)S(=O)(=O)c3ccccc3)c2c1		25.1 µM [quencher] (active)
COc1ccc(NC(=O)c2ccco2)cc1NC(=O)COc1ccc(C)c(C)c1	-16.3%	
CCOC(=O)Cc1csc(NC(=O)Nc2ccccc2)n1	-12.3%	
CCOc1ccc(NC(=O)c2ncoc2-c2ccco2)cc1	-18.1%	
CN(C)CCCn1c(-c2ccc(Cl)cc2)csc1=Nc1ccccc1	-11.9%	
CCOc1ccccc1N(C)C(=O)c1cc2c(s1)-c1ccccc1OC2	-13.1%	
O=C(CCN1c2ccccc2Sc2ccccc21)Nc1ccccc1		11.2 µM [quencher] (active)
CCOc1ccc(OCC)c(NC(=O)c2c(C)nn(-c3ccccc3)c2-n2cccc2)c1	-22.7%	
O=C(Nc1ccccc1)Nc1nc2ccccc2s1	-24.8%	
CCC(=O)N1CCc2cc(Br)cc(S(=O)(=O)CCC(=O)NCCc3ccc(OC)c(OC)c3)c21	-12.6%	
Cn1nnc2c(N3CCN(c4ccccc4)CC3)ncnc21	-2.02%	
COc1ccc(C)cc1NC(=O)NCc1ccccn1	2.13%	
CCSc1ncnc2c(C#N)c3n(c12)CCCCC3	-3.57%	
COc1ccc(Cl)cc1N(C)C(=O)c1cc2c(=O)oc3ccc(C)cc3c2s1	-17%	
CN(CC(=O)Nc1cccc(F)c1)CC(=O)Nc1cccc([N+](=O)[O-])c1	-23.4%	
CCOC(=O)c1ccc(CSc2nnc3cc(C)c4ccccc4n23)cc1	-23.9%	
O=c1cc(O)nc(SCc2ccccc2Cl)[nH]1	-4.9%	
O=C(NCC(c1ccc2c(c1)OCO2)N1CCN(c2ccccc2)CC1)C(=O)Nc1ccccc1F (stereo unspecified)	-27.4%	
Cc1cccc(NC(=O)c2ccc3nc(C(C)C)oc3c2)c1C	0.976%	
COc1ccccc1Cc1nc2ccccc2nc1SCC(=O)N1CCCc2ccccc21	-9.37%	
COc1cc(NS(=O)(=O)c2cccs2)cc(OC)c1	-14.8%	
